# Measurements from PubChem BioAssay (NCATS).
# Records with an inconclusive call do not appear. Active and inactive are the calls of the source. Calls follow the shape of the dose curve; as a rule, active = well fitted cell-killing curve with a large enough effect; inconclusive = small, poorly fitted or top-dose-only effect, or effect the other way; inactive = no such curve, though single readings can be large or run the other way.
# Test: Quantitative High-Throughput drug screen in 47 multiple myeloma cell lines against the NCATS MIPE library collection: AMO1_DSMZ cell viability assay (AID 1918927; also: nearly all actives have a fitted effect of over 30% in size)
# Settings: AMO1 myeloma cells viability, CellTiter-Glo ATP luminescence, 48 h; series mostly up to 45.8 µM
# In short: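 CellTiter-Glo ATP luminescence gave viability after 48 h compound treatment at 37C of 500 multiple myeloma cells per well. Normalisation used DMSO-only wells as 100% and media-only wells as 0% viability; primary qHTS of approved and investigational drugs.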
# Potency is read from the fitted curve at half-maximal effect.
row,Structure (SMILES),Potency
1,Cn1c(NCCN(CCO)CCCc2ccc([N+](=O)[O-])cc2)cc(=O)n(C)c1=O,18.7 µM (active)
2,C[C@@H](N)C1CCC(C(=O)Nc2ccncc2)CC1 (some centres not stated),inactive
3,Cc1c(C(=O)NN2CCCCC2)nn(-c2ccc(Cl)cc2Cl)c1-c1ccc(Cl)cc1,16.6 µM (active)
4,CCCCCCCCOc1ccccc1C(=O)Nc1ccc(C(=O)OCC[N+](C)(CC)CC)cc1,inactive
5,O=C(CS(=O)Cc1ccco1)NCC=CCOc1cc(CN2CCCCC2)ccn1 (configuration not stated),inactive
6,CC(C)Oc1ccc2c(=O)c(-c3ccccc3)coc2c1,inactive
7,CCN(CC)CCOc1ccc(Cc2ccccc2)cc1,20.9 µM (active)
8,Cc1cccc(C)c1OCC(=O)N[C@@H](Cc1ccccc1)[C@@H](O)C[C@H](Cc1ccccc1)NC(=O)[C@H](C(C)C)N1CCCNC1=O,8.33 µM (active)
9,CCc1nc(N)nc(N)c1-c1ccc(Cl)cc1,1.48 µM (active)
10,C=CCc1cc(OC)c(O)c(C(=O)NCCO)c1,inactive
11,Cc1cc(=O)c2c(O)c3c(O)cc(=O)c4c3c3c(cc(O)c1c23)C(C)(C)C=4O,5.26 µM (active)
12,Clc1ccc(C(Cn2ccnc2)OCc2ccsc2Cl)c(Cl)c1 (configuration not stated),18.7 µM (active)
13,O=C(CCc1ccc(O)cc1)c1c(O)cc(O)cc1O,0.59 µM (active)
14,CC1(C)NC(=O)N(c2ccc([N+](=O)[O-])c(C(F)(F)F)c2)C1=O,inactive
15,CNC[C@@H](O)[C@@H](O)[C@H](O)[C@H](O)CO,inactive
16,Cc1ccc(S(=O)(=O)NC(=O)NN2CC3CCCC3C2)cc1 (configuration not stated),23.5 µM (active)
17,Clc1ccc(C(Cn2ccnc2)OCc2ccc(Sc3ccccc3)cc2)c(Cl)c1 (configuration not stated),20.9 µM (active)
18,O=C(O)c1cc(=O)c2c(OCC(O)COc3cccc4oc(C(=O)O)cc(=O)c34)cccc2o1,inactive
19,S=c1nc[nH]c2nc[nH]c12,inactive
20,COCCCN1CCC(NC(=O)c2cc(Cl)c(N)c3c2OCC3)CC1,14.8 µM (active)
21,CC(C)[C@H](N)C(=O)OCCOCn1cnc2c(=O)[nH]c(N)nc21,26.4 µM (active)
22,C[C@]12CCC(=O)C=C1CC[C@@H]1[C@H]2[C@@H](O)C[C@@]2(C)[C@H]1CC[C@]2(O)C(=O)CO,inactive
